Screening data (PubChem)
D1 antagonist: antagonists of human D1 dopamine receptor; HEK293 TREx D1 cells, calcium flux, dopamine EC80; stronger effect = lower value; P21728; AID 504652; activity change, negative = inhibition, % at 10 µM; 360,000 compounds, 3.2% hits; in the data active = activity change below about -30%
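Allosteric or orthosteric antagonism assessed as attenuation of the calcium response to EC80 dopamine, added 180 s after compound, in induced HEK293 Trex D1 cells loaded with no-wash calcium dye.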
D1 PAM: human D1 dopamine receptor positive modulation; potentiation, % at 10 µM; 360,000 compounds, 0.036% hits; HEK293 TREx D1 cells, calcium flux, dopamine EC20 potentiation; P21728; in the data active = potentiation above about 30%
TRHR PAM: allosteric enhancers of human TRH receptor. enhancement, % at 2 µM. 360,000 compounds, 0.66% hits. TRHR cells, fluo-8 calcium fluorescence, EC20 TRH enhancement. P34981. AID 493056; in the data active = enhancement above about 30%
Target sequence (P34981 whole entry, looked up): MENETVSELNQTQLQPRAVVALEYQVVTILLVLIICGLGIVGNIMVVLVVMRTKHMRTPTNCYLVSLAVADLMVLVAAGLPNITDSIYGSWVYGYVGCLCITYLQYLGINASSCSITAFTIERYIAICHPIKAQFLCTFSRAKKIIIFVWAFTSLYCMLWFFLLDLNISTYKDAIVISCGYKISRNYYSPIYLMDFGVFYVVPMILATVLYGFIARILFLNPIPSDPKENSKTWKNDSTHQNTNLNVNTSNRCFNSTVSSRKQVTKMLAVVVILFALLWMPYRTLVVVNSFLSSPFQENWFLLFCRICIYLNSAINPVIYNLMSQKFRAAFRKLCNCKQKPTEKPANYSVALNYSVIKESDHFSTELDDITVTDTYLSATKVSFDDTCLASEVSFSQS
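Enhancer read-out: after compound pinning and an initial kinetic agonist-mode read, an EC20 of TRH (10 nM final) was injected and fluo-8 calcium signal (Ex 480/Em 530) followed at 1 s/cycle for 100 cycles in TRHR-expressing cells.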
D1 agonist: agonists of human D1 dopamine receptor | activation, % at 2 µM | P21728 | HEK293 T-REx D1 cells, calcium flux, agonist mode | 360,000 compounds, 1% hits
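Inducible HEK293 T-REx D1 cells, force-coupled to calcium signalling, were plated at 4000 cells/well with tetracycline and held overnight at 30 C. After no-wash calcium dye loading, compound-evoked calcium rise over 180 s flagged agonists.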
TRHR ag: TRH receptor (human) agonism; activation, % at 2 µM; 360,000 compounds, 0.18% hits; TRHR cells, calcium flux fluo-8, FDSS agonist mode; P34981
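Steps: seed TRHR cells overnight; add fluo-8 no-wash Ca dye, RT 30 min–1.5 h; record 10 s baseline; pin-transfer compounds; monitor fluorescence 1 cycle/s for the agonist window. Calcium increases flag candidate agonists.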
Each line names hits and unclear results; the compound was inactive in the other large screens; ! = a repeat was not active. Compounds with a hit are over-represented: about 4.7% of the library has one in this group of screens. Rule as the data show it, unless noted: active = activation above about 30%; inactive = the rest.

CC(C)NC(C)C(=O)c1ccc2ccccc2c1 (configuration not stated)	D1 antagonist -34, TRHR PAM 37
CS(=O)(=O)N1CCCC(C(=O)N2CCC3(CC2)OCCO3)C1 (configuration not stated)	D1 antagonist -34
CC1=C[C@@H]2c3cccc4[nH]cc(c34)C[C@H]2N(C)C1	D1 antagonist -37.5, D1 agonist 30.6
CCN(CC)CCNCC(=O)Nc1ccc(Cl)cc1C(=O)c1ccccc1	D1 antagonist -38
CCN(CC)c1ccc(CNCCc2ccccc2F)cc1	D1 agonist 45.5
C[C@H]1CC[C@@H]2[C@@H](C)[C@H]3[C@H](C[C@H]4[C@@H]5CC=C6C[C@@H](O[C@@H]7O[C@H](CO)[C@H](O)[C@H](O[C@@H]8O[C@H](CO)[C@@H](O)[C@H](O)[C@H]8O)[C@H]7O[C@@H]7O[C@@H](C)[C@H](O)[C@@H](O)[C@H]7O)CC[C@]6(C)[C@H]5CC[C@]34C)N2C1	D1 agonist 95.9
COc1cccc(CNCCc2ccc(F)cc2)c1	none
NC(=O)CSc1nnc([C@@H](N)Cc2c[nH]c3ccccc23)o1	D1 antagonist -44
c1ccc2c(CCNCc3ccc4c(c3)OCO4)c[nH]c2c1	D1 antagonist -43, D1 agonist 99
Cc1ccc(-n2c(O)c(C=NC3CCCCC3N)c(=O)[nH]c2=O)cc1C (configuration not stated)	none
O=C(COc1ccccc1[N+](=O)[O-])N1CCN(CCc2ccccn2)CC1	none
CCOc1ccccc1CNCCc1ccc2c(c1)OCO2	none
O=P(Nc1ccccc1)(Nc1ccccc1)Oc1cccc(Cl)c1	none
Cc1ccc(/C=C2\C(=O)NC(=O)N(CCc3ccc(F)cc3)C2=O)o1	TRHR PAM 36.6
CCCC1=Nc2cc(C(=O)NCCCN(CC)CC)ccc2Sc2ccccc21	none
CN(C)CCCNCC(=O)Nc1ccc(Cl)cc1C(=O)c1ccccc1	none
N#Cc1cc2c(nc1SCC(=O)Nc1ccc(F)c(Cl)c1)C1CCN2CC1	none
CN1CCC(N(C)c2ccc(C(N)=O)cc2[N+](=O)[O-])CC1	none
CCN(CC)C(=O)c1ccc(NC(=O)c2cccc(S(=O)(=O)N3CCN(Cc4ccccc4)CC3)c2)cc1	D1 antagonist -32
O=C(O)c1cccc(NC(=O)N2C[C@H]3C[C@@H](C2)c2cccc(=O)n2C3)c1	none
COc1ccc(NC(=O)c2cccn(Cc3ccc(Cl)cc3)c2=O)c(OC)c1	D1 antagonist -40
Cc1cccc(-n2c(/C=C/c3cn(C)c4ccccc34)nc3ccccc3c2=O)c1	none
Fc1ccc(CNCCc2ccccc2F)cc1	none
COc1ccc2[nH]c(C)c(CCNCc3cccnc3)c2c1	D1 agonist 34.0
CN1CCN(c2ccc(S(C)(=O)=O)cc2[N+](=O)[O-])CC1	none
CCc1ccc(NC(=O)c2cccn(Cc3cccc([N+](=O)[O-])c3)c2=O)cc1	none (no result: D1 antagonist)
COc1ccc(-c2nc(CN3C(=O)CN=C(c4ccccc4)c4cc(Cl)ccc43)c(C)o2)cc1	none
Cc1ccc(C[n+]2c(-c3ccc(C)cc3)cc(-c3ccc(C)cc3)cc2-c2ccc(C)cc2)cc1	D1 agonist 39.5
CC(C)(C)N1C(=O)NC(=O)/C(=C\c2ccc3c(c2)CCN3CCCCl)C1=O	D1 antagonist -32.4
O=c1[nH]c(=S)n(-c2ccc(Cl)cc2)c(O)c1C=Nc1ccc(N2CCOCC2)cc1	TRHR PAM 32.7, D1 agonist 41.6
O=C(Nc1ccc(F)c([N+](=O)[O-])c1)c1cccn(Cc2ccccc2)c1=O	none (no result: D1 antagonist)
COc1ccc(-n2c(/C=C\c3ccccc3F)nc3ccccc3c2=O)cc1OC	none
S=C=Nc1cccc(C2(N3CCCCC3)CCCCC2)c1	D1 antagonist -91.5
COc1ccc(C[C@@H]2c3cc(O)c(OC)cc3CCN2C)cc1O	D1 antagonist -88
CCCCNC(=S)N1CCn2cccc2C1c1cccnc1 (configuration not stated)	none
COc1ccc2c(c1)CC1(CN2C)C(=O)NC(=O)N(c2ccc(F)cc2)C1=O (configuration not stated)	D1 antagonist -82.2
O=C(COc1cc(Cl)ccc1Cl)Nc1ccc(Cl)cc1C(=O)c1ccccc1	none
c1cncc(CNC2=NCCCCC2)c1	D1 antagonist -47
O=C1NC(=O)N(c2ccccc2F)C(=O)/C1=C/c1ccc(Sc2nc3ccccc3[nH]2)o1	D1 agonist 116.2, TRHR ag 41.2
CCOc1ccc(CNCCc2ccc3c(c2)OCO3)cc1	D1 agonist 30
Cc1ccc(-n2c(/C=C\c3ccc(F)c(F)c3)nc3ccccc3c2=O)c(C)c1	none
O=[N+]([O-])c1cc(-n2cnnn2)c(O)c([N+](=O)[O-])c1	none
Cc1ccc(CNCCc2ccccc2F)cc1	none
COCCCn1c(N)c(C(=O)OC(C)COC)c2nc3ccccc3nc21 (configuration not stated)	D1 antagonist -32
COC(=O)C1=C(c2ccccc2OCc2ccccc2)C[C@@H]2CC[C@H]1N2C(=O)NCCOc1ccccc1	D1 antagonist -30.6
CNC(=O)c1cccn(Cc2cc(C(F)(F)F)cc(C(F)(F)F)c2)c1=O	D1 agonist 30
O=Cc1cn(Cc2ccccc2F)c2ccccc12	none
Cc1ccc(N2C(=O)/C(=C/N3CCN(C(=O)c4ccco4)CC3)C(=O)NC2=S)cc1C	D1 antagonist -34.5
Cc1cc(OCC(=O)N2CCN(CCc3ccccn3)CC2)cc(C)c1Cl	none
CCC(C)OC(=O)c1c(N)n(Cc2cccs2)c2nc3ccccc3nc12 (configuration not stated)	none
Fc1ccc(CCNCc2ccc(Br)cc2)cc1	D1 agonist 33.1
CC(=O)c1cn(Cc2ccccc2F)c2ccccc12	D1 antagonist -55.4
O=C(CCn1nc(-c2ccc(Cl)cc2)ccc1=O)N1CCC2(CC1)OCCO2	none
C=CCn1c(O)c(C(CC)=NCc2ccc3c(c2)OCO3)c(=O)[nH]c1=O	none
C/C=C(\C)C(=O)OC1C(C)=C2C(C1OC(=O)CCCCC)C(C)(OC(C)=O)CC(OC(=O)CCC)C1(O)C2OC(=O)C1(C)O (configuration not stated)	D1 antagonist -31, D1 agonist 109
C=C1C2C[C@H](O)C(C)(C)[C@@]2(O)[C@H](O)C[C@]23C[C@@](C)(O)[C@H](CC[C@H]12)[C@H]3OC(C)=O (some centres not stated)	D1 antagonist -34
O=C1C2CCN(CC2)C1Cc1ccccc1O (configuration not stated)	none
N#CCN1CCN(c2ccc(C(F)(F)F)cc2)CC1	D1 antagonist -50
Cc1ccccc1CN1C(=O)CN=C(c2ccccc2)c2cc(Cl)ccc21	none
Fc1ccc(CCNCc2cccc(Cl)c2)cc1	D1 agonist 41.7
CC(C)N1CCN(Cc2cccc3c2OCO3)CC1CCO (configuration not stated)	none
Cc1cccc(N2C(=O)/C(=C/N3CCN(C(=O)c4ccco4)CC3)C(=O)NC2=S)c1	none
CC(Cc1ccc(O)cc1)NCC(O)c1cc(O)cc(O)c1 (configuration not stated)	D1 antagonist -30.8 (no result: D1 PAM, D1 agonist)
